Active and inactive are the calls of the source.
Experiments:
[1] = binders of probe aFSTL3 on microarray, primary screen, stem cell growth factor project, biochemical, small-molecule microarray, fluorescence 635/667 (AID 1064); conditions: higher = more signal;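 further: measures binding of the biotinylated anti-FSTL3 antibody to printed compounds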
[2] = binders from COS7 lysate, DM2A8 probe, primary screen, torsin A project, cell lysate, small-molecule microarray, fluorescence 635/667 (AID 1065); conditions: higher = more signal, COS7 lysate expressing mutant human TOR1A
[3] = binders of probe aFGF2 on microarray, primary screen, stem cell growth factor project, biochemical, small-molecule microarray, fluorescence 635/667 (AID 1067); conditions: higher = more signal;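 further: measures binding of biotinylated aFGF2 protein to printed compounds on slides; z-score merges feature fluorescence and signal-to-noise across triplicate slides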
[4] = binders of probe aFGF10 on microarray, primary screen, stem cell growth factor project, biochemical, small-molecule microarray, fluorescence 635/667 (AID 1071); conditions: higher = more signal;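 further: score merges 667 nm spot intensity and signal to noise from triplicate slides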
[5] = target: Neurogenic locus notch homolog protein 2 (Homo sapiens) (UniProt Q04721); test: Notch2 binders on small-molecule microarrays, primary screen, biochemical, small-molecule microarray, 635 nm fluorescence, stem cell growth factors (AID 1073); conditions: Notch2 binding, higher = more signal
[6] = target: Pro-neuregulin-1, membrane-bound isoform (Homo sapiens) (UniProt Q02297); test: NRG1 binders on small-molecule microarrays, primary screen, psychiatric disease protein project, biochemical, small-molecule microarray, fluorescence 635/667 (AID 1075); conditions: NRG1 binding, 635 nm fluorescence, higher = more signal;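 further: score combines 667 nm spot fluorescence with signal to noise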
[7] = system: Neuregulin-1 EGF-like domain; test: binders of neuregulin-1 EGF-like domain, primary screen, biochemical, small-molecule microarray, 635 nm fluorescence (AID 1081); conditions: small-molecule microarray binding, higher = more signal;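 further: binding of the protein to compounds printed on small-molecule microarray slides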
[8] = FRG1 promoter luciferase signal modulators, primary screen, FRG1 inhibition for FSHD, cell-based, C2C12 myotubes, firefly/Renilla luciferase, luminescence (AID 1084); conditions: higher = more signal, called active from +8 up or from −8 down
[9] = binders of probe aFST on microarray, primary screen, stem cell growth factor project, biochemical, small-molecule microarray, fluorescence 635/667 (AID 1086); conditions: higher = more signal;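 further: score merges 667 nm fluorescence with signal-to-noise of each printed compound spot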
[10] = binders of probe aHhip on microarray, primary screen, stem cell growth factor project, biochemical, small-molecule microarray, fluorescence 635/667 (AID 1087); conditions: higher = more signal;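 further: score merges spot fluorescence at 667nm with spot signal to noise ratio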
[11] = system: PRMT1 (protein arginine N-methyltransferase 1); test: PRMT1 binders on small-molecule microarrays, primary screen, biochemical, small-molecule microarray, 635 nm fluorescence (AID 1088); conditions: small-molecule microarray binding, higher = more signal;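 further: binding of Prmt1 protein to compounds spotted on small-molecule microarray slides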
[12] = yeast growth modulation, basal conditions, primary screen, YJM789 clinical isolate, OD600, 24 h (AID 1089);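 further: growth of clinical yeast isolate S. cerevisiae YJM 789 seeded 1000 cells per well; test concentration not given here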; conditions: S. cerevisiae YJM789 growth, higher = more signal, called active from +8 up or from −8 down
[13] = fission yeast growth modulation, primary screen, strain 972, OD600, 24 h, no modulator (AID 1090);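 further: basal condition with compound alone and no growth modifier present; test concentration not given here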; conditions: S. pombe 972 growth, higher = more signal, called active from +8 up or from −8 down
[14] = S. cerevisiae growth modulation with rapamycin, primary screen, strain BY4716, OD600, 96 h (AID 1091); conditions: higher = more signal, called active from +8 up or from −8 down; further: test concentration not given here
[15] = target: Torsin-1A-interacting protein 2 (Homo sapiens) (UniProt Q8NFQ8); test: LULL1 binders on small-molecule microarray, primary screen, cell lysate, human LULL1 lysate, 635/667 nm fluorescence (AID 1092); conditions: hLULL1 lysate binding, 635 nm fluorescence, higher = more signal;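 further: probe is lysate of COS7 cells overexpressing human LULL1; score merges per-feature 667 nm fluorescence with signal-to-noise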
[16] = E. coli growth modulation, two-sided OD650, primary screen, E. coli filamentation project, strain DRC41, 24 h (AID 1093); conditions: OD650, 24 h, higher = more signal, called active from +8 up or from −8 down;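 further: MC1000 strain lacking acrAB efflux and sulA so SOS filamentation is blocked; test concentration not given here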
[17] = small-molecule microarray binders of probe aLefty2, primary screen, biochemical, biotinylated probe, 635/667 nm fluorescence (AID 1094); conditions: higher = more signal;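 further: score merges spot fluorescence near 667 nm with spot signal-to-noise ratio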
[18] = system: Noggin (protein binding on small-molecule microarray); test: Noggin binders on small-molecule microarray, primary screen, biochemical, 635/667 nm fluorescence (AID 1095); conditions: 635 nm fluorescence, higher = more signal;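 further: score merges 667 nm feature fluorescence with signal to noise over triplicate slides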
[19] = target: Neurogenic locus notch homolog protein 3 (Homo sapiens) (UniProt Q9UM47); test: NOTCH3 binders on small-molecule microarray, primary screen, biochemical, 635/667 nm fluorescence (AID 1096); conditions: NOTCH3 binding, 635 nm fluorescence, higher = more signal
[20] = small-molecule microarray binders of probe aEGFR, primary screen, biochemical, biotinylated probe, 635/667 nm fluorescence (AID 1097); conditions: higher = more signal;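 further: probe is a biotinylated anti-EGFR antibody binding compounds printed on slides; score combines fluorescence near 667 nm and signal to noise of each spot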

Chain of Torsin-1A-interacting protein 2 (Homo sapiens) (Q8NFQ8 whole entry, looked up): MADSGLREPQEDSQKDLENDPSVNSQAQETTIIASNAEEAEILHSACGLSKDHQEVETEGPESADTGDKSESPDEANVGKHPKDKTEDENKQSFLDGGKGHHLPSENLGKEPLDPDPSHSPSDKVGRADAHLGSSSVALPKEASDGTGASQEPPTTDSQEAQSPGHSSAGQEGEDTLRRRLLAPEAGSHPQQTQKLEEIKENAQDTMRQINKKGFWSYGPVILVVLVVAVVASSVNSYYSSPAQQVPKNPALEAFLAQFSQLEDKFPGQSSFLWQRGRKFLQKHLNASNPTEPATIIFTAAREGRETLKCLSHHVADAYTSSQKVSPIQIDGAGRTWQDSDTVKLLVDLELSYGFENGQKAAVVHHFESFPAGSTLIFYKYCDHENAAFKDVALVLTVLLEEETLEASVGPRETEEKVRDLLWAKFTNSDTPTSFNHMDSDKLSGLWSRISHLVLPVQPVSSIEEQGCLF
Chain of Pro-neuregulin-1, membrane-bound isoform (Homo sapiens) (Q02297 whole entry, looked up, the tested form may be a part, canonical isoform): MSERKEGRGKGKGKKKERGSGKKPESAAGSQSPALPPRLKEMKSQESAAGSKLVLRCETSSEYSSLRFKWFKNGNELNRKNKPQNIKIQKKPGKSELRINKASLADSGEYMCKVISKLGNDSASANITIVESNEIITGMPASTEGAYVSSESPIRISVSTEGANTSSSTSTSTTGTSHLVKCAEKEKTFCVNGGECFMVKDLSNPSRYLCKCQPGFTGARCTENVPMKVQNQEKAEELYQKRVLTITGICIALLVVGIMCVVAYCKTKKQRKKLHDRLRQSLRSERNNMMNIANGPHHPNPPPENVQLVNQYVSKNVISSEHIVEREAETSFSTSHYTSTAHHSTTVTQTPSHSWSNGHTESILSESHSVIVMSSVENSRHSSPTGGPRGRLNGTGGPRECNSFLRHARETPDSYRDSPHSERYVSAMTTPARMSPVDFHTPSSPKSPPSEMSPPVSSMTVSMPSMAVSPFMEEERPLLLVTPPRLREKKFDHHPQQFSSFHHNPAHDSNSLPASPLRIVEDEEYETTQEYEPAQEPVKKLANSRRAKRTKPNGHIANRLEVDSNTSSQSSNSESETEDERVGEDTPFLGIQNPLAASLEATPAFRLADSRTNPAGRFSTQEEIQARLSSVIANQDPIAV
Chain of Neurogenic locus notch homolog protein 2 (Homo sapiens) (Q04721 whole entry, looked up, canonical isoform): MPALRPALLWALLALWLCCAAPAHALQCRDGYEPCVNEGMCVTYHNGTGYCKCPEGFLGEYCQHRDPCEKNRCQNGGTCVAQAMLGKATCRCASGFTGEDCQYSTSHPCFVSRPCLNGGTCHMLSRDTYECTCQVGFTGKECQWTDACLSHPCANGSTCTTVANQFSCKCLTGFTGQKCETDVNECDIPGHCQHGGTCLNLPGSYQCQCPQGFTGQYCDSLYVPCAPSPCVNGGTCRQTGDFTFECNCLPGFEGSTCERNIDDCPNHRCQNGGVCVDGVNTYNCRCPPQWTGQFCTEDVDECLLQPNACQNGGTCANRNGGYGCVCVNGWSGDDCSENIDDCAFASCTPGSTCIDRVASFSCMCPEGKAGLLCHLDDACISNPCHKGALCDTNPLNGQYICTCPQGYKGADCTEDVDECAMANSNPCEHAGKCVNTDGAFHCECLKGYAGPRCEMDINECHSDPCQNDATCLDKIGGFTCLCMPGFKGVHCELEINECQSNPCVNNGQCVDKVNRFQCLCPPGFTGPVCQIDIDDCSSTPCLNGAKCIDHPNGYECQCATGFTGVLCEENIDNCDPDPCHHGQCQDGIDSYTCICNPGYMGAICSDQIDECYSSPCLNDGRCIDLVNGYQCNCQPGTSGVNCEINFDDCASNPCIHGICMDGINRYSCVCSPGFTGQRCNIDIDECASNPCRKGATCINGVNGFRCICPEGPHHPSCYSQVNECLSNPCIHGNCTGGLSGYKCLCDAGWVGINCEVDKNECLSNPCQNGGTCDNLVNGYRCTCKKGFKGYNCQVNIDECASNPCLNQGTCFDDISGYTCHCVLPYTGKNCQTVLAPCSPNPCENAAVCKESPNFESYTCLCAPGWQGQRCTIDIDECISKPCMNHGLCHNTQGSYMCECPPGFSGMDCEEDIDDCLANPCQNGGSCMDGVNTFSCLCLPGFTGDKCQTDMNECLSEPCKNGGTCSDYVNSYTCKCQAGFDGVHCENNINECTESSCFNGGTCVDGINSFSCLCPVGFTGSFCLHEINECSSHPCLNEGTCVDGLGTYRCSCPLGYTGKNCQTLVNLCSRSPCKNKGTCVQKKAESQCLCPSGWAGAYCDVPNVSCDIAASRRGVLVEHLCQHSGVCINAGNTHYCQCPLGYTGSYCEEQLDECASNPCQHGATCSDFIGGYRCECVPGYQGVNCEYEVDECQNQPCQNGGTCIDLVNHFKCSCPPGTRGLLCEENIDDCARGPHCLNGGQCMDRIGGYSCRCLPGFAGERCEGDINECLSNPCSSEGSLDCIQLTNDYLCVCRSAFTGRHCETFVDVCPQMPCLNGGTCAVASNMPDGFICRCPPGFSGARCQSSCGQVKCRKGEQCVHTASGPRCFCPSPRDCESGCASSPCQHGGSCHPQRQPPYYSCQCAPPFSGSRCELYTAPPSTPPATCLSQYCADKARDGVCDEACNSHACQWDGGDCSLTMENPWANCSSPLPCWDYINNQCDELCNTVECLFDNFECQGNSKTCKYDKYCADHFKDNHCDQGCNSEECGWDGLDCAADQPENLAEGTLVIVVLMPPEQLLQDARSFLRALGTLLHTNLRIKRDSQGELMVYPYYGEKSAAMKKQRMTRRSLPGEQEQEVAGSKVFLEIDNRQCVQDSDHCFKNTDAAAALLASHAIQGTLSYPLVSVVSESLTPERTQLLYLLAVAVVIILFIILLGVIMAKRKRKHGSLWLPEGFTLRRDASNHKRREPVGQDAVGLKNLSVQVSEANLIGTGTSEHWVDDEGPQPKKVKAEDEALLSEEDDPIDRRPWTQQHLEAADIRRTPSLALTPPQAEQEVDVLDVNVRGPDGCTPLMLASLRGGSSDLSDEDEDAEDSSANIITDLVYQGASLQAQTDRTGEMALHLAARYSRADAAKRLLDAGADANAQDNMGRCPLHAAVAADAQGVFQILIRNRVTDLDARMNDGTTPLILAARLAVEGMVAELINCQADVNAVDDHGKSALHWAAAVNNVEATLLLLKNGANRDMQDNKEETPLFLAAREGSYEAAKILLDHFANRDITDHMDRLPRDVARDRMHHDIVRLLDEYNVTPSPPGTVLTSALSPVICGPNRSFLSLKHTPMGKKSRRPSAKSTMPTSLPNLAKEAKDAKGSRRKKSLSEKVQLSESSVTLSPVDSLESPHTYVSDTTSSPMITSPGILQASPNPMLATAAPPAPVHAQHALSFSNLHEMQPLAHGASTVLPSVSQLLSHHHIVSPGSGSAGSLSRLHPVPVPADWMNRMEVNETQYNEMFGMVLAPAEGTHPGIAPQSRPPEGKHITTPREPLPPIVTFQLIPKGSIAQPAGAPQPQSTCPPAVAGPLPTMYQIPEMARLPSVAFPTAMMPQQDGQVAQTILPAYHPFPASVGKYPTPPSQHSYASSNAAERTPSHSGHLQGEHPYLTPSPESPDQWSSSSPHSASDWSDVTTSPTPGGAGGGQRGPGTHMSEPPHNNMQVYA

Row | SMILES | composite z-score [1] | composite z-score [2] | composite z-score [3] | composite z-score [4] | composite z-score [5] | composite z-score [6] | composite z-score [7] | z-score [8] | composite z-score [9] | composite z-score [10] | composite z-score [11] | z-score [12] | z-score [13] | z-score [14] | composite z-score [15] | z-score [16] | composite z-score [17] | composite z-score [18] | composite z-score [19] | composite z-score [20]
1 | COCCCNC(=O)[C@@H]1c2ccccc2C(=O)N(c2ccc(C)cn2)[C@H]1c1ccc(CO)cc1 | 1.02 | -1.72 | -0.294 | -0.286 | -1.58 | 0.825 | -0.54 | 0.183 (inactive) | -0.939 | -0.233 | -0.0842 | 0.331 (inactive) | -1.18 (inactive) | -0.19 (inactive) | 0.674 | -2.29 (inactive) | 0.0748 | -1.73 | -0.502 | -0.379
2 | NCCCCCCNC(=O)[C@H]1C[C@H]2C(=O)N3CCC[C@H]3C(=O)N2[C@H]1c1ccc(O)cc1 | 0.185 | 0.533 | -0.029 | 0.176 | -0.45 | 1.23 | 1.22 | -0.415 (inactive) | 0.0744 | -0.184 | 1.29 | -0.777 (inactive) | -1.25 (inactive) | -0.28 (inactive) | 0.991 | 0.181 (inactive) | -0.179 | 1.41 | 0.419 | 0.0053
3 | O=C1O[C@H](c2ccccc2)[C@H](c2ccccc2)N2[C@H]1[C@@H](C(=O)N1CCN(c3ncccn3)CC1)[C@]1(C(=O)Nc3ccc(C#CCCO)cc31)[C@H]2c1ccc(OCCO)cc1 | 0.0379 | 1.26 | 0.0229 | 1.26 | 1.53 | 0.826 | 0.995 | 0.0862 (inactive) | 1.35 | -0.0994 | 1.54 | 0.987 (inactive) | 1.14 (inactive) | 4.15 (inactive) | 3.13 | 0.132 (inactive) | 0.152 | 1.47 | 1.1 | 0.155
4 | C=CCC(OC(C)=O)[C@@H]1[C@@H](N(Cc2ccc(-c3cccc(C(F)(F)F)c3)o2)C(=O)c2cccc3ccccc23)c2cc(OCCCO)ccc2N1C(=O)c1ccc(-c2ccccc2)cc1 (stereo not given in full) | -0.188 | 0.0536 | -0.12 | -0.212 | -0.628 | 0.0252 | -0.908 | -0.579 (inactive) | 0.123 | 0.0749 | -0.496 | 0.0476 (inactive) | 0.0758 (inactive) | -0.0038 (inactive) | -0.94 | -0.993 (inactive) | -0.0785 | 1.06 | -0.358 | -0.099
5 | COCCOC(=O)N1C(=O)[C@@]2(c3cc(C#Cc4ccc(OC)cc4)ccc31)[C@H](C(=O)N1CCc3cc(OC)c(OC)cc3C1)[C@H]1C(=O)O[C@H](c3ccccc3)[C@H](c3ccccc3)N1[C@@H]2c1ccc(OCCO)cc1 | -0.172 | 0.454 | -0.0567 | 0.452 | 1.22 | 0.62 | 1.16 | 1.36 (inactive) | 0.0478 | 0.0623 | 1.33 | 2.2 (inactive) | 1.36 (inactive) | 5.75 (inactive) | 1.32 | 0.816 (inactive) | -0.104 | 1.22 | 1.15 | 0.0343

Reference: PubChem BioAssay
